The panel holds about 83,000 compounds, 20% with a hit somewhere; the sample as a whole holds those more often.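 Treatment: one concentration, 48 hours, 96-well format. Scoring: percent growth, with anything below 10 considered active.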 Active and inactive are the calls of the source.
Legend:
Assay in all cases: NCI-60 one-dose screen, 48 h (100 = growth as untreated, 0 = no growth, -100 = all killed)
Details in all cases: 10 µM unless noted
SK-MEL-2 melanoma = tested on: SK-MEL-2 melanoma
EKVX NSCLC = tested on: EKVX NSCLC
SN12C renal = tested on: SN12C renal
UO-31 renal = tested on: UO-31 renal
TK-10 renal = tested on: TK-10 renal
ACHN renal = tested on: ACHN renal
CAKI-1 renal = tested on: CAKI-1 renal
A498 renal = tested on: A498 renal
CCRF-CEM leukemia = tested on: CCRF-CEM leukemia
MOLT-4 leukemia = tested on: MOLT-4 leukemia

Measured: growth

CC1(C)CC[C@]2(C(=O)O)CC[C@]3(C)C(=CC[C@@H]4[C@@]5(C)C/C(=C/c6ccco6)C(=O)C(C)(C)[C@@H]5CC[C@]43C)[C@@H]2C1
active: SK-MEL-2 melanoma -69.3% [100 µM] | EKVX NSCLC -19.6% [100 µM] | SN12C renal -52.3% [100 µM] | UO-31 renal -98.1% [100 µM] | TK-10 renal -19.1% [100 µM] | ACHN renal -71.8% [100 µM] | CAKI-1 renal -35% [100 µM] | A498 renal -42.5% [100 µM] | CCRF-CEM leukemia 4.17% [100 µM] | MOLT-4 leukemia 2.21% [100 µM]

ClC1=C(Cl)C(Cl)=C(Cl)C1=Cc1ccccc1
active: SK-MEL-2 melanoma -28% | EKVX NSCLC -4.72% | SN12C renal -57% | UO-31 renal -87.1% | TK-10 renal -36.3% | ACHN renal -35.5% | CAKI-1 renal -37.9% | A498 renal -74.1% | CCRF-CEM leukemia 8.52% | MOLT-4 leukemia 2.93%

CC(C)(C)OC(=O)N1C=C/C(=C\Cn2cc(-c3ccccc3)nn2)CC1
active: CCRF-CEM leukemia 2.78%
inactive: SK-MEL-2 melanoma 64% | EKVX NSCLC 79.8% | SN12C renal 73.7% | UO-31 renal 54.6% | TK-10 renal 98.6% | ACHN renal 68.7% | CAKI-1 renal 67% | A498 renal 54.2% | MOLT-4 leukemia 65.2%

O=C(O)c1ccccc1C(F)(F)F
inactive: SK-MEL-2 melanoma 112% | EKVX NSCLC 93.2% | SN12C renal 90.9% | UO-31 renal 95.3% | TK-10 renal 111% | ACHN renal 92.6% | CAKI-1 renal 87.8% | A498 renal 74.5% | CCRF-CEM leukemia 108% | MOLT-4 leukemia 97.1%

Brc1ccc(-c2nnc3c4[nH]ccc4ncn23)cc1
inactive: SK-MEL-2 melanoma 92.2% | EKVX NSCLC 77.5% | SN12C renal 90.5% | UO-31 renal 58.6% | TK-10 renal 89.4% | ACHN renal 78.7% | CAKI-1 renal 87.3% | A498 renal 70.6% | CCRF-CEM leukemia 97.3% | MOLT-4 leukemia 77.2%

COC(=O)[C@]12CCC(C)(C)C[C@H]1C1=CC[C@@H]3[C@@]4(C)C/C(=C/c5cccnc5)C(=O)C(C)(C)[C@@H]4CC[C@@]3(C)[C@]1(C)CC2
active: SK-MEL-2 melanoma -70.3% [100 µM] | EKVX NSCLC -44.8% [100 µM] | SN12C renal -51.4% [100 µM] | UO-31 renal -81.6% [100 µM] | TK-10 renal -35.9% [100 µM] | ACHN renal -61.1% [100 µM] | CAKI-1 renal -15.4% [100 µM] | A498 renal -69.8% [100 µM] | CCRF-CEM leukemia 2.85% [100 µM] | MOLT-4 leukemia -14% [100 µM]
